Assay results taken from PubChem BioAssay (NCATS).
Results filed as inconclusive are left out. Unmarked numbers belong to inactive results. The source made the active and inactive calls. The call rests on the fitted dose curve; in most records, active means well fitted inhibition curve with a large enough effect; inconclusive means small, poorly fitted or top-dose-only effect; inactive means flat fitted curve, though single readings scatter.

Assay: Cytometry Cell-Based qHTS for Inhibitors of the mTORC1 Signaling Pathway in MEF cells (AID 2668);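 further: Tsc2-/- p53-/- mouse embryonic fibroblasts stably re-expressing wild-type Tsc2; percent cells positive for phospho-rpS6 Ser235/236 relative to propidium iodide stain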
Conditions: mTORC1 pathway readout; series mostly up to 38.3 µM; activity change, negative = inhibition: at the top concentration
Excerpt: NIH Molecular Libraries Probe Production Centers Network [MLPCN]
NIH Chemical Genomics Center [NCGC]
Assay Submitter (PI): Blenis, John; Hoffman, Greg; Harvard University
NCGC Assay Overview: The mammalian target of rapamycin (mTOR) is an intracellular serine/threonine kinase Aberrant regulation of mTOR signaling plays a causative role in a number of human diseases, including cancer, benign tumors such as lymphangioleiomyomatosis (LAM) and Tuberous Sclerosis Complex (TSC), and metabolic diseases such as diabetes and obesity. This project aims to identify inhibitors of ribosomal protein S6 (rpS6) phosphorylation. The phosphorylation of rpS6 is a key event downstream of mTOR activation. The assay uses a phospho-specific antibody of phospho-rpS6 to detect inhibitors of mTOR activation. Mutations in the Tsc1 and Tsc2 genes are the underlying genetic lesions responsible for TSC, causing constitutive activation of the mTORC1 pathway and leading to profound effects on cell metabolism. Aberrant metabolism in cancer has recently received significant attention as a target to develop therapeutic agents in the treatment of cancer.1 As Tsc2-/- cells have lost the ability to respond to energy and growth factor deprivation, these cells are unable to properly down regulate cellular biosynthetic processes in response to metabolic stress, and are thus extremely sensitive to glucose deprivation-induced death.2 A central goal of this project is to explore the unique cell survival and metabolic properties of cells with Tsc1 or Tsc2 by screening for compounds that selectively target the Tsc2-/- MEFs by screening both Tsc2-/- and WT MEF cell lines. We hope to better understand these aspects of TSC physiology in order to exploit them for therapeutic benefit.
NCGC Acumen Assay Protocol:
For quantitative high throughput analysis of mTORC1 signaling, we developed a cell-based assay for immuno-fluorescence based detection of rpS6 phosphorylation on the Acumen Explorer that will be used a platform for the primary small molecule screen. Mouse embryonic fibroblasts (MEFs) are cultured in 1536-well plates using DMEM + 10% FBS. Twenty-four hrs after plating, test compounds (solubilized in DMSO) are delivered and incubated with the cells for 24 hrs at 37 degree Celsius. Following the incubation, media with compound is aspirated and the cells are fixed in 4% paraformaldehyde (PFA) containing PBS + 0.2% TX-100. Next, PFA is aspirated, cells are washed two times with PBS plus 0.2% TX-100 and the cells are blocked for 1 hr at room temperature (blocking buffer: LiCOR Blocking Buffer plus 0.2% TX-100). This is followed by aspiration and staining with Alexa-488 conjugated-phospho-rpS6 Ser235/236 antibody for 2 hours at room temperature (Cell Signaling Technology # 4803, 1:50 dilution in blocking buffer). Cells are washed two times with PBS plus 0.2% TX-100, and stained with 10 uM propidium iodide (PI) for 20-25 minutes for cell number measurement (1:500 dilution of Hoescht staining is also added for IN Cell imaging). The plates are scanned on the Acumen Explorer laser scanning instrument (TTP Labtech) using the 488nm laser for simultaneous excitation of the Alexa-488 and PI. The fluorescence emission from the Alexa-488 conjugated rpS6 phospho-235/236 antibody staining is selected using a […] band pass filter. Fluorescence emission from the PI stain is selected using a 575-640 nm band pass filter. The normalized phospho-S6 staining is calculated as the ratio of the integrated Alexa 488 intensity divided by the integrated PI intensity for the single concentration rapamycin control (7.5 nM) and DMSO columns. […] Inhibition of the pathway is defined based on the normalized phospho-S6 intensity in rapamycin treated cells. […]
For `CC(C)c1cccc(C(C)C)c1O`, the “activity change, negative = inhibition” value was -0.398%.
In the case of `CC(C)N(CCC(C(N)=O)(c1ccccc1)c1ccccn1)C(C)C` (stereo not given), the outcome is reported as “inactive”.
With `C=C(C)[C@H]1CN[C@H](C(=O)O)[C@H]1CC(=O)O` the “activity change, negative = inhibition” value was 6.07%.
With `Cc1ncsc1CCCl` the “activity change, negative = inhibition” value was -2.86%.
In the case of `NCCc1ccc(O)cc1`, the “activity change, negative = inhibition” value is reported as 12.9%.
With `CCCCC/C=C\C/C=C\C/C=C\C/C=C\CCCC(=O)NCC(=O)O` the “activity change, negative = inhibition” value was 1.39%.
In the case of `CN1C(=O)CCS(=O)(=O)C1c1ccc(Cl)cc1` (stereo not given), the “activity change, negative = inhibition” value is reported as -4.58%.
With `CC(C)(C)NCC(O)c1ccccc1Cl` (stereo not given) the “activity change, negative = inhibition” value was -4.64%.
For `COc1ccc2c(c1OC)C(=O)O[C@H]2[C@@H]1c2cc3c(cc2CCN1C)OCO3`, the “activity change, negative = inhibition” value was 1.95%.
With `O=C(O)CCCc1ccc(N(CCCl)CCCl)cc1` the “activity change, negative = inhibition” value was -14.7%.
In the case of `CC(NC(C)(C)C)C(=O)c1cccc(Cl)c1` (stereo not given), the “activity change, negative = inhibition” value is reported as 10.4%.
In the case of `O=c1[nH]oc2c1CCNC2`, the “activity change, negative = inhibition” value is reported as 7.78%.
In the case of `CCC1(c2ccc(N)cc2)CCC(=O)NC1=O` (stereo not given), the “activity change, negative = inhibition” value is reported as 0.534%.
In the case of `O=P1(N(CCCl)CCCl)NCCCO1` (stereo not given), the “activity change, negative = inhibition” value is reported as 5.95%.
With `O=C(CCCN1CCC2(CC1)C(=O)NCN2c1ccccc1)c1ccc(F)cc1` the “activity change, negative = inhibition” value was -26.9%.
